# Laboratory results taken from PubChem BioAssay (NCI).
# About 83,000 compounds went through this panel and 20% of them were active in at least one assay; those are over-represented in the sample as a whole.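 Interpretation: 100, growth as untreated; towards 0, rising growth inhibition; 0, no net growth; 0 to -100, cell death. Compounds scoring below 10 were considered active.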 Active and inactive are the calls of the source.
# Tested on: SR leukemia
# Test: NCI-60 one-dose screen, 48 h (100 = growth as untreated, 0 = no growth, -100 = all killed)
# Conditions: 10 µM unless noted
# Method: Growth inhibition of the SR human tumor cell line is measured as a screen for anti-cancer activity. Cells are grown in 96 well plates and exposed to the test compound for 48 hours. Compounds are tested at a single concentration, which is 10^-5 M for most compounds. The reported endpoint is percent growth (GI% or GIPRCNT), where numbers from 0 - 100% represent growth inhibition, and numbers from -100% - 0 represent cell death. For example, a value of 40 represents 60% growth inhibition. A value of 0 means no net growth occurred over the course of the experiment. A value of -40 indicates 40% of cells at the beginning of the experiment died by the end of the experiment. A value of -100 means all cells are dead at the end of the experiment.
# NCI-60 Human Tumor Cell Lines Screen was performed using the standard one-dose NCI protocol, which is described in more detail at https://dtp.cancer.gov/discovery_development/nci-60/default.htm.
# Compounds with GIPRCNT values below 10 were considered active. Activity score was based on GIPRCNT using the following formula: […]
# Score is 0 for GIPRCNT values of 100 or above, 50 for GIPRCNT values of 0, and 100 for GIPRCNT values of -100.
row,SMILES,growth
1,CCOC(=O)NNC(=S)Nc1ccccc1,110% (inactive)
2,O=c1[nH]c(NCc2ccccc2)nc2nc(Nc3ccc(NC(=S)Nc4ccccc4)cc3)nc(-c3ccc(O)cc3O)c12,67.5% (inactive)
3,S=C(S)NCCc1c[nH]c2ccccc12,94.9% (inactive)
4,COc1ccc(-c2nc3sc(-c4cc(OC)c(OC)c(OC)c4)nn3c2/C=C2/C(=O)Nc3ccc(F)cc32)cc1,18.6% (inactive)
5,CCCOC(=O)n1cccc1,114% (inactive)
6,CC(C)NCCCNC1=C(Cl)C(=O)c2ccccc2C1=O,-22.7% (active)
7,COC(=O)C(Sc1ccc(Cl)cc1)C1SC(=S)N(Cc2ccccc2)C1=O (stereo not given),50.8% (inactive)
8,COc1ccc(NC(=O)CSc2nc(-c3ccc(OC)c(OC)c3)cc(-c3cc(OC)c(OC)c(OC)c3)n2)cc1,104% (inactive)
9,CCC(C)/C(=C\C#N)NCCCN/C(=C/C#N)C(C)CC (stereo not given),90.4% (inactive)
10,CCN(CC)CCOC(=O)C(c1ccccc1)(c1ccccc1)C(C)C,84% (inactive)
11,CCN(CC)CCC(CNc1ccnc2cc(Cl)ccc12)c1ccc(Cl)cc1 (stereo not given),-13.2% (active)
12,N#Cc1c(-c2ccccc2)cc(-c2ccccc2)n(CC(=O)NO)c1=O,2.74% (active)
13,CNC(=S)NNC(=O)C1CC1,67.5% (inactive)
14,CCCCCCCCCCCCCCCCCCNC(=O)[C@H]1CSC(c2cccs2)N1 (stereo not given in full),-41.2% (active)
15,COC(=O)c1cccc2c1N(C)c1c(cccc1C(=O)OC)CC2,114% (inactive)
16,COc1cccc(/C=C2\Oc3cc(OCCCN4CCCC4)ccc3C2=O)c1,-22.9% (active)
17,O=c1[nH]c2ccc(Br)cc2c2c1C(c1ccc(Cl)cc1)c1c(ncn3nc(-c4ccco4)nc13)O2 (stereo not given),62.3% (inactive)
18,Fc1ccc(Nc2ncnc3ccc(-c4cnc5[nH]ccc5c4)cc23)cc1Cl,-26.1% (active)
19,O=c1ccn(-c2ncnc3nc[nH]c23)cc1,86.2% (inactive)
20,O=C(Nc1ccc(Cl)c(Cl)c1)NS(=O)(=O)c1cnccc1Oc1ccc(F)cc1,51.2% (inactive)

row,SMILES,growth
1,O=[N+]([O-])c1ccc(OCCCOc2ccccc2)cc1,92.3% (inactive)
2,CC(=O)Oc1csc(N(C(C)=O)c2cccc(C(F)(F)F)c2)n1,107% (inactive)
3,CN(C)c1ncnc2c1ccn2C1OC(CO)C(O)C1O (stereo not given),89.5% (inactive)
4,CN1CCN(CCCOc2ccc3nc(Nc4ccc(Cl)c(C(F)(F)F)c4)ccc3c2)CC1,2.08% (active)
5,COc1ccc(-c2ccc(-c3ccc(C(=N)N)s3)s2)cc1Cl,-16.5% (active)
6,CCOC(=O)C1=C(C)NC(C)=C(C(=O)OCC)C1(C)C,90.6% (inactive)
7,O=C1C2(c3ccccc3)C(c3ccccc3)=C(c3ccccc3)C1(c1ccccc1)C1CC=CC12 (stereo not given),101% (inactive)
8,COc1cc(/C=C/C(=O)N2CCN(C(=O)/C=C/c3cc(OC)c(OC)c(OC)c3)CC2)cc(OC)c1OC,75.2% (inactive)
9,OC(c1cc2cc(Br)ccc2c2cc(Br)ccc12)C1CCCCN1 (stereo not given),-74.1% (active)
10,CCCCCCCCCCCCCCCCNC(=O)OC(C)C,1.69% (active)
11,O=c1ccn(C2CC(O)C(O)C(CO)O2)c(=O)[nH]1 (stereo not given),123% (inactive)
12,O=[N+]([O-])c1ccc(C(c2ccccc2)c2ccccc2)cc1,90.8% (inactive)
13,C=C(C)[C@@H]1CC[C@]2(C(=O)N3CCNCC3)CC[C@]3(C)[C@H](CC[C@@H]4[C@@]5(C)C/C(=C/c6ccncc6)C(=O)C(C)(C)[C@@H]5CC[C@]43C)[C@@H]12,106% (inactive)
14,COC(OC)c1ccccc1,93.9% (inactive)
15,COc1ccc(Nc2ncccc2C(=O)NCc2cn(Cc3cccc(Oc4ccccc4)c3)nn2)cc1,30.8% (inactive)
16,COc1ccc(C(=O)N2NC(=O)/C(=C/c3ccc(Br)cc3)N=C2c2ccccc2)cc1,57.2% (inactive)
17,NNc1cccc(/C=C/c2ccccc2)cc1=O,31.8% (inactive)
18,COc1ccc(/C=C2/C(=O)NC(SCC(=O)N3CCN(c4cc5c(cc4F)c(=O)c(C(=O)O)cn5C4CC4)CC3)=NC2N)cc1OC (stereo not given),108% (inactive)
19,O=C(Oc1ccccc1[N+](=O)[O-])C1CCCN1C(=O)OCc1ccccc1 (stereo not given),82.4% (inactive)
20,CC(C)C1=CC2=C(C=O)C[C@@H]3[C@](C)(CCC[C@@]3(C)C(=O)OCC#CCN3CCCC3)[C@H]2CC1,26.4% (inactive)
